Inconclusive results are not listed. Activity calls are given as the source filed them. Unless noted, the call rests on the fitted dose curve; in most records, active means well fitted curve in the direction sought with a large enough effect in the repeat runs; inconclusive means weak or mixed curves; inactive means no such curve, though single readings can be large; an effect the other way counts as inactive or inconclusive.
What was measured:
[1] = qHTS assay to identify small molecule antagonists of the thyroid receptor (TR) signaling pathway (AID 743065); further: series mostly up to about 70 µM; nearly all actives have a fitted effect of over 55% in size
Outline: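 Antagonism measured as loss of luciferase signal in GH3 cells stably carrying a TRE-luciferase reporter, co-treated with compound and T3 (1 nM final) for 23.5 h at 37 C. Viability was read in the same well by CellTiter-Fluor.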

[2] = test system: thyroid hormone receptor (rat, GH3 cells); test: qHTS assay to identify small molecule agonists of the thyroid receptor (TR) signaling pathway (AID 743066; calls by dose curve)
[3] = biological target: Estrogen receptor (Homo sapiens) (UniProt P03372); test: qHTS assay to identify small molecule antagonists of the estrogen receptor alpha (ER-alpha) signaling pathway (AID 743069; active means well fitted curve in the direction sought with a large enough effect in the signal ratio in the repeat runs, not every such curve was filed as active; the % refers to the signal ratio)
Outline: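 ER-alpha-UAS-bla GripTite HEK293 line; 2% charcoal-stripped FBS overnight; plated, 4 hr 37C/5% CO2; cpd in DMSO + 17beta-estradiol, 18 hr 37C; LiveBLAzer B/G FRET substrate 2 hr RT; fluorescence intensity.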

[4] = qHTS assay to identify small molecule antagonists of the estrogen receptor alpha (ER-alpha) signaling pathway - cell viability counter screen (AID 743074; calls by dose curve;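 further: HEK293 cells carrying ER-alpha-UAS-bla reporter stimulated with 17beta-estradiol; nearly all actives have a fitted effect of over 45% in size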)
[5] = biological target: Estrogen receptor (Homo sapiens) (UniProt P03372); test: qHTS assay to identify small molecule agonists of the estrogen receptor alpha (ER-alpha) signaling pathway (AID 743075; calls by dose curve;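 further: HEK293 GripTite cells with ER-alpha and UAS-driven beta-lactamase reporter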)
[6] = biological target: Estrogen receptor (Homo sapiens) (UniProt P03372); test: qHTS assay to identify small molecule agonists of the estrogen receptor alpha (ER-alpha) signaling pathway using the BG1 cell line (AID 743079); further: nearly all actives have a fitted effect of over 20% in size
[7] = qHTS assay to identify small molecule antagonists of the estrogen receptor alpha (ER-alpha) signaling pathway using the BG1 cell line (AID 743080; calls by dose curve; further: series mostly up to about 70 µM; nearly all actives have a fitted effect of over 25% in size)
Outline: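 Antagonist mode: compounds in DMSO were pinned onto BG1-Luc-4E2 cells alongside 17beta-estradiol agonist, incubated 21.5 h, and ERE-driven luciferase measured with ONE-Glo. Cytotoxicity was multiplexed using CellTiter-Fluor fluorescence.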

[8] = qHTS assay to identify small molecule antagonists of the estrogen receptor alpha (ER-alpha) signaling pathway using the BG1 cell line - cell viability counter screen (AID 743081);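 further: compound given together with 17beta-estradiol as the ER stimulus; series mostly up to about 70 µM; nearly all actives have a fitted effect of over 45% in size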
Aromatase (Homo sapiens) = Aromatase (Homo sapiens) (UniProt P11511); test: qHTS assay to identify aromatase inhibitors (AID 743083); further: series mostly up to about 70 µM; nearly all actives have a fitted effect of over 55% in size
[9] = qHTS assay to identify aromatase inhibitors - cell viability counter screen (AID 743084);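 further: cells stimulated with testosterone during compound exposure; nearly all actives have a fitted effect of over 55% in size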
[10] = biological target: Aryl hydrocarbon receptor (Homo sapiens) (UniProt P35869); test: qHTS assay to identify small molecule that activate the aryl hydrocarbon receptor (AhR) signaling pathway (AID 743085);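 further: HG2L7.5c1 human HepG2 liver cells with stably integrated DRE-driven firefly reporter; series mostly up to about 70 µM; nearly all actives have a fitted effect of over 15% in size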
Outline: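 AhR agonist activity is inferred from enhanced light output of a DRE-controlled firefly luciferase reporter in HepG2 cells, measured with ONE-Glo following 24 h treatment at 37C.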

[11] = qHTS assay to identify small molecule that activate the aryl hydrocarbon receptor (AhR) signaling pathway - cell viability counter screen (AID 743086);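 further: HepG2 liver cells carrying the AhR DRE luciferase reporter; series mostly up to about 70 µM; nearly all actives have a fitted effect of over 45% in size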
Outline: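 Cytotoxicity counter screen: CellTiter-Fluor signal (30 min, 37 C) in 4000 HepG2 cells/well carrying the DRE-luciferase reporter, following 24 h compound exposure at 37 C.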

[12] = biological target: Peroxisome proliferator-activated receptor gamma (Homo sapiens) (UniProt P37231); test: qHTS assay to identify small molecule agonists of the peroxisome proliferator-activated receptor gamma (PPARg) signaling pathway (AID 743094; active means well fitted activation curve with a large enough effect in the signal ratio in the repeat runs, not every such curve was filed as active; the % refers to the signal ratio)
Outline: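 Compounds dissolved in DMSO were added to PPARg UAS-bla HEK293H cells for 17 h at 37C, and reporter expression was quantified by fluorescence intensity after 1 h with LiveBLAzer B/G FRET substrate.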

[13] = biological target: Peroxisome proliferator-activated receptor gamma (Homo sapiens) (UniProt P37231); test: qHTS assay to identify small molecule antagonists of the peroxisome proliferator-activated receptor gamma (PPARg) signaling pathway (AID 743191; calls by dose curve; further: series mostly up to about 63 µM; nearly all actives have a fitted effect of over 30% in size)
Outline: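 Beta-lactamase reporter under UAS control in HEK293H PPARg-bla cells; compound treatment 17 h at 37C. Read-out: fluorescence intensity after 1 h room-temperature incubation with LiveBLAzer B/G FRET substrate.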

[14] = qHTS assay to identify small molecule antagonists of the peroxisome proliferator-activated receptor gamma (PPARg) signaling pathway - cell viability counter screen (AID 743194); further: nearly all actives have a fitted effect of over 55% in size
Outline: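 Viability was measured as CellTiter-Glo luminescence in GeneBLAzer PPARg UAS-bla HEK293H cells. These cells had been exposed 17 h at 37 C to compounds together with rosiglitazone at 50 nM final, with the beta-lactamase readout taken in the same wells.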

[15] = qHTS assay for small molecule agonists of the antioxidant response element (ARE) signaling pathway (AID 743202; active means well fitted activation curve with a large enough effect in the signal ratio in the repeat runs, not every such curve was filed as active; the % refers to the signal ratio)
Outline: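 Quantitative high-throughput format in HepG2 cells bearing an integrated ARE-beta-lactamase reporter. Compound exposure lasted 16 h at 37 C, and fluorescence was read 2 h after adding LiveBLAzer B/G substrate at room temperature.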

[16] = qHTS assay for small molecule agonists of the antioxidant response element (ARE) signaling pathway - cell viability counter screen (AID 743203; calls by dose curve; further: nearly all actives have a fitted effect of over 55% in size)
Outline: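 Following 16 hrs of compound treatment at 37C, HepG2 cells with an ARE-controlled beta-lactamase gene were lysed with CellTiter-Glo. Luminescence was read after 30 min at room temperature.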

[17] = qHTS assay for small molecule activators of the heat shock response signaling pathway - cell viability counter screen (AID 743209); further: nearly all actives have a fitted effect of over 50% in size
Outline: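 Readout: CellTiter-Glo luminescence, 30 min at room temperature. System: HSE-bla HeLa cells, 1500/well, plated overnight. Treatment: compounds in DMSO, 5 h at 37 C.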

[18] = qHTS assay for small molecule activators of the heat shock response signaling pathway (AID 743210; active means well fitted activation curve with a large enough effect in the signal ratio in the repeat runs, with a control signal flat, not every such curve was filed as active; the % refers to the signal ratio;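 further: HeLa cells with beta-lactamase reporter driven by heat shock elements; series mostly up to about 63 µM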)
Outline: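 HeLa HSE-bla cells, overnight plating; cpd in DMSO 5 h, 37 C; LiveBLAzer B/G FRET substrate 2.5 h RT; fluorescence intensity read.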

[19] = qHTS assay to identify small molecule agonists of the peroxisome proliferator-activated receptor delta (PPARd) signaling pathway - cell viability counter screen (AID 743211); further: nearly all actives have a fitted effect of over 55% in size
Outline: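 qHTS cell viability: PPARd-bla HEK293H; 17 h cpd, 37C; CellTiter-Glo, luminescence at 30 min RT.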

Measured: Potency

Chain of Aryl hydrocarbon receptor (Homo sapiens) (P35869 whole entry, looked up): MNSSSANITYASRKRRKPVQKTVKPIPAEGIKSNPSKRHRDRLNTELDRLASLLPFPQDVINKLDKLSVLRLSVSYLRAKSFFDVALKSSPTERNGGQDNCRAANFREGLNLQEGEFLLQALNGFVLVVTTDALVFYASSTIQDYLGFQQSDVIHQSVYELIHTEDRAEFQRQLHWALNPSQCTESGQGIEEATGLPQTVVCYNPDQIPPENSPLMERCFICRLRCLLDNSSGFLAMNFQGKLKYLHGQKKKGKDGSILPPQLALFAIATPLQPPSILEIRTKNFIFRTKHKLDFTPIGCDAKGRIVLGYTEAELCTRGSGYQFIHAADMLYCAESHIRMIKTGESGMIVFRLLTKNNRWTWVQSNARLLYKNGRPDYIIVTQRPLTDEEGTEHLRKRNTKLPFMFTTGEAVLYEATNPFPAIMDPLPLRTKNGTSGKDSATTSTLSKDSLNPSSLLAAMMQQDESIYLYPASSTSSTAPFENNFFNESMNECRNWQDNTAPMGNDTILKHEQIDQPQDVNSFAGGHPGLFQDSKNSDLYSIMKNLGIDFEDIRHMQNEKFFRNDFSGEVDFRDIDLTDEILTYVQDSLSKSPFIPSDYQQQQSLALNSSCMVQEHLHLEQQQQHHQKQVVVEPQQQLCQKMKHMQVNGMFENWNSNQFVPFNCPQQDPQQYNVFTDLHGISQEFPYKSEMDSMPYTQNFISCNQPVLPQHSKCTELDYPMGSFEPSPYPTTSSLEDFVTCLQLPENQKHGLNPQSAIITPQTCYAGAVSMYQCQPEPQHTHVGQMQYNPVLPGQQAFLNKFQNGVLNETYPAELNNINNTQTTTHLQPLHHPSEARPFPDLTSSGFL
Chain of Estrogen receptor (Homo sapiens) (P03372 whole entry, looked up): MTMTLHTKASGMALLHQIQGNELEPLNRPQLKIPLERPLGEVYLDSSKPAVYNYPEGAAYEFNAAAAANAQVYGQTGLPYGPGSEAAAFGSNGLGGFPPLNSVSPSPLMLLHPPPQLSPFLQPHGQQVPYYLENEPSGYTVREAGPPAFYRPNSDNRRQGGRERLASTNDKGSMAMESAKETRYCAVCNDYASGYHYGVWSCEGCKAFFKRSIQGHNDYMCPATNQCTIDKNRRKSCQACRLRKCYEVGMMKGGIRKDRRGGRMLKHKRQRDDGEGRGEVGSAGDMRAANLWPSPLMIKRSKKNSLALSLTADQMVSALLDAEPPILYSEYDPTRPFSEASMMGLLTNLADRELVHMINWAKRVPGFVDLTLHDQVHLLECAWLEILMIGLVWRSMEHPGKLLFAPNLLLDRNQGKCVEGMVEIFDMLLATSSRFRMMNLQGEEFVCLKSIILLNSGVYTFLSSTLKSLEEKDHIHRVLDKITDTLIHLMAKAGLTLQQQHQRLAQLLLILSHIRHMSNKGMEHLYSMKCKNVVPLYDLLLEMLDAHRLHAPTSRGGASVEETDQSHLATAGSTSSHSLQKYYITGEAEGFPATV
Chain of Peroxisome proliferator-activated receptor gamma (Homo sapiens) (P37231 whole entry, looked up): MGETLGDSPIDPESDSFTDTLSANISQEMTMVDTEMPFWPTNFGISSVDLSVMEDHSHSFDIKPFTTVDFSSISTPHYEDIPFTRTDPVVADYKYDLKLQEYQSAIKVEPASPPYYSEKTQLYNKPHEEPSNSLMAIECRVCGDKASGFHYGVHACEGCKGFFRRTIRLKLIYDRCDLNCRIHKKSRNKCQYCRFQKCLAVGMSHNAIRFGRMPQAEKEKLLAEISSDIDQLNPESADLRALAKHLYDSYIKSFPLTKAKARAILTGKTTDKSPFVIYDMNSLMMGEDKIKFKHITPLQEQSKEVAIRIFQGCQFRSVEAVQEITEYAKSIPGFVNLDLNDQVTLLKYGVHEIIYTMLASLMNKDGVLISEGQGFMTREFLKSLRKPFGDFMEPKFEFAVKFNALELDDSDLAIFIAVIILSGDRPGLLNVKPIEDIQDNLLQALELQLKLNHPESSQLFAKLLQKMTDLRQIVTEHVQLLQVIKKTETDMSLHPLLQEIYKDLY
Chain of Aromatase (Homo sapiens) (P11511 whole entry, looked up): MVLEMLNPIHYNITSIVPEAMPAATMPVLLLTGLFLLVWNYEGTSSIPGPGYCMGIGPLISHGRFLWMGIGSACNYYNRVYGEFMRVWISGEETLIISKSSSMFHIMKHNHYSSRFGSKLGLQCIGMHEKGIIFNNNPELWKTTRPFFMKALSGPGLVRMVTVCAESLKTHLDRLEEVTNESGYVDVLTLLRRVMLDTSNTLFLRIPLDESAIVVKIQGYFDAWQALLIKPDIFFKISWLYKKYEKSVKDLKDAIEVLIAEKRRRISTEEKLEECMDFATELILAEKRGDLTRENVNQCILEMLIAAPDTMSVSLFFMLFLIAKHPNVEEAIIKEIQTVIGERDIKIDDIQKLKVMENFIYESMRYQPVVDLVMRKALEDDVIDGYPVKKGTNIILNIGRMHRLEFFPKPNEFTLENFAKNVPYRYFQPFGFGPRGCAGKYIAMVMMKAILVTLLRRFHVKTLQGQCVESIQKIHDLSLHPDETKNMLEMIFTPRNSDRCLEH

CC(C)(N)C#N
inactive: all assays above

O=C(O)CNC(=O)c1ccc(CO)o1
not listed: [13]
inactive: all other assays above

CCOC(=O)CCC(=O)OCC
not listed: [18]
inactive: all other assays above

CCCOC(=O)CC
not listed: [15] | [16]
inactive: all other assays above

c1ccc(Cc2ccccc2)cc1
not listed: [16]
inactive: all other assays above

CC1OC1C1CCC2(C)OC2C1 (configuration not stated)
not listed: [14]
inactive: all other assays above

CCOC(=O)COc1cc(-n2ncc(C(F)(F)F)c(C)c2=O)c(F)cc1Cl
inactive: all assays above

O=C(CO)[C@@H](O)[C@H](O)[C@@H](O)CO
not listed: [15]
inactive: all other assays above

Cc1ccc(-c2ncc(Cl)cc2-c2ccc(S(C)(=O)=O)cc2)cn1
not listed: [16]
inactive: all other assays above

O=[N+]([O-])c1ccc(/C=N\O)o1
not listed: [15] | [18]
inactive: all other assays above

CCOC(=O)COC(=O)c1ccccc1C(=O)OCC
not listed: [14]
inactive: all other assays above

CCCCCCCCCCCCCCCCCCO
inactive: all assays above

CC(=O)c1cnccn1
not listed: [13]
inactive: all other assays above

CCCCN1C=CN(C)C1
not listed: [15]
inactive: all other assays above
